T cruzi growth-1 = blocks T. cruzi growth in NIH3T3 culture | AID 624255 | T. cruzi beta-gal in NIH3T3, GalScreen luminescence, 90 h | actives 5.9% (n = 77,000) | inhibition, % at 8.34 µM;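 active means mean inhibition above about 93%, with at least 55% of replicates each passing it, limit read from the data, passing the limit was not always enough; inconclusive means only one of those two conditions holds; inactive means neither condition holds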
Pf Dd2 growth = P. falciparum Dd2 growth inhibition; AID 1159554; actives 2.3% (n = 94,000); SYBR Green, 72 h; stronger effect = lower value; activity change, % at 10 µM; in the data active means activity change below about -80%; inconclusive means no clear call, values can overlap the other calls
C diff HTS = blocks growth of Clostridium difficile; Clostridium difficile clinical isolate growth, OD600, 24 h; stronger effect = lower value; growth activity, negative = inhibition, % at 16 µg/mL (by protocol); actives 0.25% (n = 86,000);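 active means mean growth activity at or below -80% and every replicate also at or below -80%; inconclusive means mean at or below -80% but some replicate above -80%; inactive means mean growth activity above -80%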;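 further: 0% = DMSO wells and -100% = levofloxacin 16 µg/mL wells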
T cruzi growth-2 = Trypanosoma cruzi proliferation inhibition; actives 72% (n = 5,600); shares compounds with T cruzi growth-1; T. cruzi beta-gal in NIH3T3, GalScreen luminescence, 90 h; AID 651739; inhibition, % at 8.35 µM;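 active means mean replicate inhibition above about 95% and at least 55% of replicates individually reaching it, limit read from the data; inconclusive means only one of the two criteria is met; inactive means neither criterion is met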
T cruzi growth-3 = Trypanosoma cruzi proliferation inhibition. shares compounds with T cruzi growth-1. AID 651740. actives 21% (n = 5,600). inhibition, % at 2.09 µM. T. cruzi beta-gal in NIH3T3, GalScreen luminescence, 90 h;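 active means mean inhibition above about 95%, with at least 55% of replicates also reaching it, limit read from the data; inconclusive means meets just one of the two conditions; inactive means meets neither condition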;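 further: plate controls were neutral control median for no effect and positive control median for full effect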
3T3 cytotox = cytotoxicity in mouse NIH/3T3 fibroblasts. actives 14% (n = 5,600). shares compounds with T cruzi growth-1. NIH/3T3 viability, CellTiter-Glo ATP luminescence, 90 h. AID 651742. cytotoxicity (signal decrease), % at 8.35 µM;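 active means mean signal decrease across replicates above about 35% based on untreated-well scatter, with enough replicates individually passing, limit read from the data; inconclusive means no rule stated though some were filed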;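 further: 0% = median of neutral control wells and 100% = median of positive control wells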
3T3 cytotox 2 = kills mouse NIH/3T3 fibroblasts; shares compounds with T cruzi growth-1; NIH/3T3 viability, CellTiter-Glo ATP luminescence, 90 h; inhibition, % at 24.9 µM; actives 56% (n = 5,600); AID 651744;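 active means mean loss of cell viability signal at or above a set limit, and enough replicates individually reaching it; inconclusive means meets only the mean limit or only the replicate share; inactive means meets neither condition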;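 further: 0% = median of neutral control wells and 100% = median of positive control wells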
* hit, by the source's call; ? = inconclusive; · = no result shown. Hits are enriched below; roughly 6.8% of the tested compounds scored in any of these assays.

SMILES | T cruzi growth-1 | Pf Dd2 growth | C diff HTS | T cruzi growth-2 | T cruzi growth-3 | 3T3 cytotox | 3T3 cytotox 2
CCS(=O)(=O)N1CCCCN2[C@@H](CO)[C@H](c3ccc(C#Cc4ccccc4OC)cc3)[C@@H]2C1 | 114.2* | -14.6 | 60.1 | 110.4* | 94.8 | 24.8 | 82.6*
CCCNC(=O)c1cc2c(c(-c3cccc(-c4ccncc4)c3)n1)[C@@H](CCO)N(S(=O)(=O)CC)C2 | · | -30.0 | -2.2 | · | · | · | ·
COc1ccc2c3c([nH]c2c1)[C@H](CO)N(S(C)(=O)=O)CC31CN(C(=O)c2cccnc2)C1 | · | 9.2 | -1.9 | · | · | · | ·
C[C@H](CO)N1C[C@H](C)[C@H](CN(C)Cc2ccc(-c3ccccc3)cc2)Oc2c(NS(=O)(=O)c3cccs3)cccc2C1=O | 96.7* | -18.7 | 14.9 | 87.2 | 29.7 | 14.8 | 12.7
Cc1noc(C)c1NC(=O)N(C)C[C@H]1Oc2c(NC(=O)Nc3ccc(C(F)(F)F)cc3)cccc2C(=O)N([C@H](C)CO)C[C@H]1C | 89.5 | -35.9 | · | · | · | · | ·
O=C(C[C@H]1CC[C@@H](NC(=O)c2cccnc2)[C@@H](CO)O1)NCc1ccncn1 | -11.5 | 1.3 | -0.1 | · | · | · | ·
Cc1noc(C)c1NC(=O)N(C)C[C@@H]1OCCCC[C@H](C)Oc2ccc(NS(=O)(=O)c3ccc(F)cc3)cc2C(=O)N([C@H](C)CO)C[C@@H]1C | 13.6 | 2.8 | 8.2 | · | · | · | ·
Cc1ccc(S(=O)(=O)Nc2ccc3c(c2)C(=O)N([C@@H](C)CO)C[C@@H](C)[C@@H](CN(C)Cc2ccc4c(c2)OCO4)OCCCC[C@H](C)O3)cc1 | ? | -62.9 | -9.1 | 86.1 | ? | 60.6* | 104.2*
OC[C@H]1Nc2ccc(C#Cc3ccc(F)cc3)cc2[C@@H]2[C@H]1CCN2Cc1ccc2c(c1)OCO2 | ? | -30.1 | 3.5 | 102.7* | 97.3* | 40.4* | 103.5*
COc1ccc2c3c(n(C)c2c1)[C@@H](CO)NCC31CN(S(=O)(=O)c2cccc(F)c2)C1 | · | 15.5 | · | · | · | · | ·
CCCC#Cc1ccc([C@H]2[C@@H](CO)N3CCCCN(Cc4cncnc4)C[C@H]23)cc1 | -7.2 | -18.2 | -5.1 | · | · | · | ·
C[C@@H]1CN([C@@H](C)CO)C(=O)c2cc(NS(=O)(=O)c3cccs3)ccc2O[C@H]1CN(C)S(=O)(=O)c1ccc(Cl)cc1 | -15.7 | -8.3 | · | · | · | · | ·
C[C@@H]1CN([C@@H](C)CO)C(=O)c2cccc(NC(=O)Nc3ccc(C(F)(F)F)cc3)c2O[C@@H]1CN(C)C(=O)Nc1cccc2ccccc12 | 63.1 | -68.9 | -15.6 | · | · | · | ·
C[C@@H]1CCCCO[C@@H](CN(C)Cc2ccc(C(=O)O)cc2)[C@@H](C)CN([C@H](C)CO)C(=O)c2cc(NS(=O)(=O)c3ccc(Cl)cc3)ccc2O1 | 54.9 | -16.8 | -6.5 | · | · | · | ·
Cc1ccc(-c2ccc3c(c2)O[C@H](CN(C)C(=O)Nc2ccc(F)cc2)[C@@H](C)CN([C@@H](C)CO)S3(=O)=O)cc1 | 114.2* | -13.3 | 6.4 | 103.2* | 92.3 | 40.4* | 96.1*
COc1ccc(S(=O)(=O)Nc2cccc3c2O[C@H](CN(C)CC2CC2)[C@H](C)CN([C@H](C)CO)C3=O)cc1 | 29.7 | 6.4 | 0.3 | · | · | · | ·
COc1ccc(-c2ccc([C@H]3[C@H](CO)N4CCCCN(C(=O)NC(C)C)C[C@@H]34)cc2)cc1 | 105.2* | -4.3 | -4.4 | 113.5* | 37.9 | 13.5 | 24.8*
C[C@H]1CN([C@@H](C)CO)C(=O)c2cc(C#CCN(C)C)cnc2O[C@@H]1CN(C)C(=O)NC1CCCCC1 | 28.4 | 8.4 | · | · | · | · | ·
CN1c2ccc(-c3cccc(F)c3)cc2[C@H]2[C@H](CCN2C(=O)CC2CC2)[C@@H]1CO | 97.8* | -4.1 | 1.7 | 102.3* | 66.7 | 27.7 | 2.4
C[C@@H]1CCCCO[C@H](CN(C)S(=O)(=O)c2ccc(Cl)cc2)[C@@H](C)CN([C@H](C)CO)C(=O)c2cc(NC(=O)Nc3ccc(F)cc3)ccc2O1 | 17.2 | -45.1 | -2.8 | · | · | · | ·
CC(C)NC(=O)N(C)C[C@H]1Oc2ccc(NC(=O)NC3CCCCC3)cc2CC(=O)N([C@H](C)CO)C[C@H]1C | -26.9 | 6.9 | 0.1 | · | · | · | ·
CCCC#Cc1ccc2c(c1)O[C@H](CN(C)S(C)(=O)=O)[C@@H](C)CN([C@@H](C)CO)S2(=O)=O | 42.5 | -7.0 | 2.9 | · | · | · | ·
C[C@@H]1CN([C@@H](C)CO)S(=O)(=O)c2ccc(-c3cccc(F)c3)cc2O[C@H]1CN(C)S(C)(=O)=O | 61.5 | -19.8 | -6.2 | · | · | · | ·
COCC(=O)N1[C@H](CO)[C@H](c2ccccc2)C12CN(C(=O)NC1CCCC1)C2 | · | 35.0 | -0.2 | · | · | · | ·
CCC(=O)N1CC2(C1)CN(Cc1cccc(OC)c1)[C@H](CO)c1[nH]c3cc(OC)ccc3c12 | · | -76.4 | -1.4 | · | · | · | ·
SMILES | T cruzi growth-1 | Pf Dd2 growth | C diff HTS | T cruzi growth-2 | T cruzi growth-3 | 3T3 cytotox | 3T3 cytotox 2
Cc1ccccc1-c1ccc([C@H]2[C@H](CO)N3CCCCN(S(=O)(=O)c4ccc(F)cc4)C[C@@H]23)cc1 | 111.9* | -12.0 | 47.3 | 99.7* | 109.6* | ? | 103.8*
CO[C@@H]1CN(C)C(=O)c2cc(NS(=O)(=O)c3cccc(F)c3)ccc2OC[C@H](C)N(Cc2cc(F)ccc2F)C[C@H]1C | 85.6 | -32.1 | 11.2 | · | · | · | ·
Cc1ccc(-c2ccc([C@H]3[C@H]4CN(C(=O)c5ccc(F)cc5)CCCCN4[C@H]3CO)cc2)cc1 | 101.9* | 1.5 | 32.4 | 103.2* | 31.7 | 15.9 | 103.2*
CO[C@H]1CN(C)C(=O)c2cc(NS(=O)(=O)c3ccccc3)ccc2OC[C@H](C)N(Cc2nccs2)C[C@@H]1C | 38.3 | -18.3 | · | · | · | · | ·
C[C@@H]1CN([C@@H](C)CO)C(=O)Cc2cc(NC(=O)Cc3cn(C)c4ccccc34)ccc2O[C@@H]1CN(C)C(=O)NC1CCCCC1 | -13.8 | -38.5 | 2.6 | · | · | · | ·
Cc1ccc(S(=O)(=O)N(C)C[C@H]2Oc3ccc(NS(=O)(=O)c4ccccc4)cc3C(=O)N([C@H](C)CO)C[C@H]2C)cc1 | 97.9 | 1.5 | 0.0 | · | · | · | ·
O=S(=O)(c1ccc(F)cc1)N1CCCCN2[C@H](CO)[C@H](c3ccc(-c4ccccc4F)cc3)[C@H]2C1 | 89.9 | -77.1 | -6.1 | · | · | · | ·
COc1ccccc1CNC(=O)C[C@@H]1CC[C@@H]2[C@H](COC[C@H](O)CN2Cc2cccc(-c3ccncc3)c2)O1 | 117.4* | · | -16.2 | 82.7 | 73.0 | -12.1 | 55.4*
Cc1ccccc1-c1ccc([C@H]2[C@H](CO)N3C(=O)CN(C(=O)c4ccc(F)cc4)C[C@@H]23)cc1 | · | 1.8 | 21.0 | · | · | · | ·
COc1ccc(-c2ccc3c(c2)[C@@H]2[C@@H](CCN2C(=O)C2CC2)[C@@H](CO)N3C)cc1 | 101.5* | -4.3 | 9.7 | 107.3* | 108.6* | -5.7 | 50.0*
